This note sets out measurements from PMC4336329 (PLoS ONE, 2015).

Molecules are shown by their SMILES. In all, about 310,000 compounds went through this assay and about 14,000 (4.5%) showed an effect of 50% or more. Effects have a minus sign here. Shown is part of a subset that was picked to be rich in strong results.
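Also: peak tail current of the secondary pulse compared with the same well before compound.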

The target of this assay is human ether-à-go-go-related gene (hERG) potassium channel (human, UniProt Q12809). As to the kind of experiment: primary screen, population patch clamp on CHO cells stably expressing hERG; higher = less effect of the substance.
human ether-à-go-go-related gene (hERG) potassium channel, sequence (Q12809 whole entry, looked up): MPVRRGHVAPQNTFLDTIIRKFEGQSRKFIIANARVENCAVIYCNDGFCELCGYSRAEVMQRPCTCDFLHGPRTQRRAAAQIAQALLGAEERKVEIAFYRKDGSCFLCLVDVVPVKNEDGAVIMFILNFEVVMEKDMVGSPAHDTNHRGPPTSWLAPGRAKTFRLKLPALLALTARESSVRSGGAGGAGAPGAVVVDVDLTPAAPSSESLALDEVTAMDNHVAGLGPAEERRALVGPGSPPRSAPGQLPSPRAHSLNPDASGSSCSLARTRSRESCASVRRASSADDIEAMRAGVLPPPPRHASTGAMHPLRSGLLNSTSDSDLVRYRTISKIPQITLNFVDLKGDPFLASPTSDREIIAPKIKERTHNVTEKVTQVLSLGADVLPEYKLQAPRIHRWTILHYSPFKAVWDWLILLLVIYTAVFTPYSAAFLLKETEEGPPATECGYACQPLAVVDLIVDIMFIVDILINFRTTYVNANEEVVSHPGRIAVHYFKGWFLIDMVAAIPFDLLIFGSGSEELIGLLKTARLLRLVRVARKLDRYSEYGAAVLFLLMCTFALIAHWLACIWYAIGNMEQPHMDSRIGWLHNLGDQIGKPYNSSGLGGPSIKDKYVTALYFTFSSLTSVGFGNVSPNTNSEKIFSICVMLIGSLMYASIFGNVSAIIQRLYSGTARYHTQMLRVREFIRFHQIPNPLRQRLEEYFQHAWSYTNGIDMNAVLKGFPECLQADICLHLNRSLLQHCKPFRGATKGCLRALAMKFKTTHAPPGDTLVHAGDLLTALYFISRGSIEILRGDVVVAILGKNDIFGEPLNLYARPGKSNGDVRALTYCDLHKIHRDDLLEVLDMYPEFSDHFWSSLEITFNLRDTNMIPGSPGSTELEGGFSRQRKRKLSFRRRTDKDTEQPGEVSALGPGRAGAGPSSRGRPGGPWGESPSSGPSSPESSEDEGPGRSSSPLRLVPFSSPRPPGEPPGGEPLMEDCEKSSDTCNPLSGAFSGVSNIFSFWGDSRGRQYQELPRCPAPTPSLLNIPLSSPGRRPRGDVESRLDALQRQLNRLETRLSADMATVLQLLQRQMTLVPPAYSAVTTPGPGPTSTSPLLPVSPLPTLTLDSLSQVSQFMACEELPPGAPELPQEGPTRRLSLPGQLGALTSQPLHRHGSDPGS
`Cc1ccc(C)c(Cn2nnc3c(=O)[nH]c(C4CCCN(C(=O)CC(C)C)C4)nc32)c1` (stereo not drawn): the “hERG current change (%, negative = inhibition) at 10uM” value worked out at -14.6%.
To `O=C(CN(CCc1ccccc1)C(=O)Cn1nnc(-c2cccs2)n1)NCc1ccco1` belongs -38.7%; to `CCc1ccc(-c2nc(CS(=O)CC(=O)NC3CCCCCC3)c(C)o2)cc1` (stereo not drawn), -7.44%.
With `Cc1ccc(CCNC(=O)c2ccc3nc4ccc(Cl)cc4c(=O)n3c2)cc1`, the “hERG current change (%, negative = inhibition) at 10uM” value is on record as 20.4%.
Consider `CS(=O)(=O)c1ccc(-c2cccc(NC(=O)c3ccc(Br)o3)c2)nn1`, for which the “hERG current change (%, negative = inhibition) at 10uM” value is recorded as 3.74%.
With `Cc1cccc(OCC(=O)N/N=C\c2cc3c(cc2[N+](=O)[O-])OCO3)c1C`, the “hERG current change (%, negative = inhibition) at 10uM” value was -7.82%.
Turning to `COc1cc(/C=C/C(=O)Nc2ccccc2C(F)(F)F)cc(OC)c1OC`, the “hERG current change (%, negative = inhibition) at 10uM” value is reported as -5.76%.
With `CC(C)=CCOc1ccc2c(C)c(CC(=O)N3C[C@H]4C[C@@H](C3)c3cccc(=O)n3C4)c(=O)oc2c1C`, the “hERG current change (%, negative = inhibition) at 10uM” value is on record as -57.3%.
The same measure for `Cc1ccc(-n2nc(C)c3c(C)c(CCC(=O)NCCCOC(C)C)c(C)nc32)cc1`: -53.1%; for `Cc1cc(NCCC(C)C)n2nc(C)c(-c3ccccc3)c2n1`: 1.03%.
For the compound `O=C(CSc1ccc2nnc(-c3cccnc3)n2n1)Nc1cccc(F)c1`, the “hERG current change (%, negative = inhibition) at 10uM” value came out at -43.6%.
The same measure for `CCOC(=O)C1CCN(C(=O)CSc2ccccc2)CC1`: -20.3%; for `COc1ccc(OC)c(CN2CCC(CO)(CCOc3ccccc3)CC2)c1`: -76.2%.
As to `O=C(/C(=C(/[O-])c1ccccc1)[n+]1ccccc1)c1ccc([N+](=O)[O-])cc1`, the “hERG current change (%, negative = inhibition) at 10uM” value is recorded as 6.47%.
As for `Cc1ccc(Cn2c(=N)c(C(=O)NCCN3CCOCC3)cc3c(=O)n4ccccc4nc32)cc1`, the “hERG current change (%, negative = inhibition) at 10uM” value is -63.2%.
Turning to `COc1ccc(Cc2noc(CN3CCCN(C4Cc5ccccc5C4)CC3)n2)cc1OC`, the “hERG current change (%, negative = inhibition) at 10uM” value was -67%.
As for `CC1CCC2(CC1)NC(=O)N(CC(=O)N1CCN(C(=O)c3cccs3)CC1)C2=O` (stereo not drawn), the “hERG current change (%, negative = inhibition) at 10uM” value was -9.44%.
The same measure for `Cc1noc(C)c1CSc1nc2ccccc2s1`: -10.1%; for `O=C(Cc1ccc([N+](=O)[O-])cc1)N1CCc2ccccc2C1`: -17.7%.
As for `CC(=O)c1cc(CN2CCN(CC=C(C)C)C(CCO)C2)cs1` (stereo not drawn), the “hERG current change (%, negative = inhibition) at 10uM” value was 16.3%.
The same measure for `Br.C/C(CC1CC(COCC(C)C)OC1=O)=N\Nc1nc(-c2ccccc2)cs1` (stereo not drawn): -15.5%; for `Cc1ccc(S(=O)(=O)N(C)C)cc1NC(=O)CSc1ncn[nH]1`: 3.1%; for `CCC(C)(CC(=O)N(C)CCC#N)c1ccccc1` (stereo not drawn): -0.111%.
Regarding `COc1ccc(CN2CCC(C(=O)Nc3ccc(Oc4ccccc4)nc3)CC2)cc1F`, the “hERG current change (%, negative = inhibition) at 10uM” value is -71.6%.
For the compound `COc1cccc(/C(C)=N/Nc2ncc(Cl)cc2Cl)c1`, the “hERG current change (%, negative = inhibition) at 10uM” value is listed as -10.3%.
To `Cn1c(O)c(N=NC(=O)c2ccccc2O)c2ccccc21` belongs 13.6%; to `COc1ccc(-c2nnc(Nc3ccc(OC)c(C(=O)N4CCCCC4)c3)c3ccccc23)cc1`, -39.3%.
To `CC(C)c1ccc(NC(=S)N(C)CCc2ccccn2)cc1` belongs -8.91%; to `COc1ccc(Cl)cc1C(=O)C1CCCN(Cc2cnc(C)s2)C1` (stereo not drawn), -38.1%; to `Cc1oc2c(CN3CCCCC3C)c(O)ccc2c(=O)c1-c1ccccc1` (stereo not drawn), -27.6%.
The same measure for `CCCCNC(=O)c1sc2nc(C)cc(COC)c2c1-n1cccc1`: -10.7%; for `CCS(=O)(=O)C1=NSC2=NC(=O)/C(=C\c3ccc(OC(=O)c4ccco4)c(OC)c3)C(=N)N21`: 8.51%.
Consider `Cc1ccnc(SCCn2c(N3CCN(c4ccccc4)CC3)nc3c2c(=O)[nH]c(=O)n3C)n1`, for which the “hERG current change (%, negative = inhibition) at 10uM” value is listed as -17.3%.
On to `O=C(Nc1cc(Cl)cc(Cl)c1)C1CCC(=O)N1Cc1ccccc1Cl` (stereo not drawn), for which the “hERG current change (%, negative = inhibition) at 10uM” value is reported as 8.65%.
With `Cc1nc([N+](=O)[O-])c(N2CCN(Cc3ccccc3)CC2)n1Cc1ccccc1`, the “hERG current change (%, negative = inhibition) at 10uM” value is recorded as -64.3%.
In the case of `Cc1cccc(CCNC(=O)COc2cc(=O)n(C)c3ccccc23)c1`, the “hERG current change (%, negative = inhibition) at 10uM” value was found to be -17.6%.
Consider `COc1cccc(N2CCN(C(=O)CC(C)(C)CC3=NS(=O)(=O)c4ccccc4N3)CC2)c1`, for which the “hERG current change (%, negative = inhibition) at 10uM” value is -6.09%.
The same measure for `CCOc1ccc(N2C(=O)CC(NC3CCN(C(=O)c4cccs4)CC3)C2=O)cc1` (stereo not drawn): -24.7%.
Regarding `Cc1ccccc1C(=O)NC1CCN(Cc2nnnn2C(C)(C)C)CC1`, the “hERG current change (%, negative = inhibition) at 10uM” value came to 17.7%.
To `CN1C(C(=O)NCCc2cccs2)CC2Cn3c(nc4cc5ccccc5cc43)C21` (stereo not drawn) belongs -65.9%; to `O=C1c2ccccc2C(=O)N1CC(O)COc1ccc(Br)cc1` (stereo not drawn), -1.51%.
In the case of `COC(=O)c1ccc(OCC(O)CN(CCO)CCO)cc1` (stereo not drawn), the “hERG current change (%, negative = inhibition) at 10uM” value is reported as -3.29%.
In the case of `Clc1ccc(C[n+]2c(-c3ccccc3)cc(-c3ccccc3)cc2-c2ccccc2)cc1.[O-][Cl+3]([O-])([O-])[O-]`, the “hERG current change (%, negative = inhibition) at 10uM” value is on record as -79.5%.
To `COc1ccc2c(c1)C1C=CCC1C(c1cc3c(cc1Br)OCO3)N2` (stereo not drawn) belongs 1.4%; to `COc1ccc(C(=O)Nc2cccc(NC(=O)c3cccs3)c2)cc1OC`, 8.5%.
